# Assay results: PubChem BioAssay (EPA / NIEHS)
# Active and inactive are the calls of the source. How the source made its calls: active means hit-call score of the fitted dose curve at least 0.9, where 1 is the maximum; inactive means score below 0.9.
# Assay: ATG_GLI_CIS: Attagene CIS-FACTORIAL HepG2 Assay for human Zinc Finger Protein GLI1 (AID 2282945)
# Conditions: HepG2, Attagene cis-factorial reporter mRNA, GLI element; actives raise or lower the signal
# Protocol: ATG_CIS is a cell-based, multiplexed-readout assay that uses HepG2, a human liver cell line, with measurements taken at 24 hours after chemical dosing in a 24-well plate.ATG_GLI_CIS is one of 52 assay component(s) measured or calculated from the ATG_CIS assay. It is designed to make measurements of mRNA induction, a form of inducible reporter, as detected with fluorescence intensity signals by Reverse transcription polymerase chain reaction (RT-PCR) and Capillary electrophoresis technology.Data from the assay component ATG_GLI_CIS was analyzed into 1 assay endpoint. This assay endpoint, ATG_GLI_CIS, was analyzed with bidirectional fitting relative to DMSO as the negative control and baseline of activity. Using a type of inducible reporter, measures of mRNA for gain or loss-of-signal activity can be used to understand the reporter gene at the transcription factor-level as they relate to the gene GLI1. Furthermore, this assay endpoint can be referred to as a primary readout, because this assay has produced multiple assay endpoints where this one serves a reporter gene function. To generalize the intended target to other relatable targets, this assay endpoint is annotated to the dna binding intended target family, where the subfamily is zinc finger.
# Human liver HepG2 cells are transiently transfected with multiple reporter transcription units (MRTUs) in 6-well plates using FuGene 6 reagent (Roche; 3 ml FuGene/1 mg DNA). The MRTU constructs are regulated by a cis-regulating element (promoter). […] A major difference between the CIS and TRANS system is that in CIS activities of endogenous TFs are measured, whereas the TRANS assay evaluates changes in activities of exogenous, chimeric NR-Gal4 proteins. […] At the end of 24 hour incubation, total RNA was isolated using TriZol reagent (Invitrogen). The isolated RNA is then reverse-transcribed using oligo(dT) primer and Mo-MLV reverse transcriptase (Invitrogen) with DNAse I (Ambion) treatment for 30 min. The one-tenth of the produced cDNA was amplified by PCR using Taq DNA polymerase (Invitrogen) and two reporter sequence-specific primers. The PCR products were fluorescently labeled by primer extension with 6-arboxyfluorescein (6-FAM) 5'-labeled reporter sequence-specific primer (2 min at 95 C, 20 s at 68 C and 10 min at 72 C) and these products were digested with 5U of HpaI (New England Biolabs) for 2h at 37 C. The fragments were purified using Qiaquick PCR columns (Qiagen), analyzed on an ABI 3130xL genetic analyzer (Applied Biosystems) with peak positions identified by using a set of X-rhodamine (ROX)-labeled MapMarker1000 molecular weight standards (BioVentures). The raw capillary electrophoresis data was processed using Attagraph software (Attagene).
Compound,AC50,outcome
CCCCCCCCCc1ccc(OCCO)cc1,21.4 µM (active),
Brc1nc2ccccc2s1,,inactive
CCC/C=C/CO,,inactive
CCOC(C=C(C)CCC=C(C)C)OCC,,inactive
CC1=CCC2C(=O)OC(=O)C2C1 (stereo not given),,inactive
OCCCc1cccnc1,,inactive
CCN=C1C=CC(=C(c2ccc(N(CC)CC)cc2)c2ccc(N(CC)CC)cc2)c2ccccc21,5.55 µM (active),
CC1=CC2C3C=CC(C3)C2C1C (stereo not given),,inactive
CC(C)(C)c1cc(Cc2cc(C(C)(C)C)c(O)c(C(C)(C)C)c2)cc(C(C)(C)C)c1O,,inactive
CCOCN(C(=O)CS(=O)(=O)O)c1c(C)cccc1CC,,inactive
CC(C)OC(=O)COc1ccc(Cl)cc1Cl,,inactive
CCCCCCCCCCCCC[N+](C)(C)Cc1ccccc1,,inactive
O=C(O)CCC(F)(F)C(F)(F)C(F)(F)C(F)(F)C(F)(F)C(F)(F)C(F)(F)F,,inactive
CCCCOC(=O)[C@H](C)O,,inactive
O=C(O)C(F)(F)C(F)(F)C(F)(F)C(F)(F)C(F)(F)C(F)(F)C(F)F,,inactive
CO[Si](C)(CCC(F)(F)C(F)(F)C(F)(F)C(F)(F)C(F)(F)C(F)(F)F)OC,,inactive
COC(F)(C(F)F)C(F)(F)F (stereo not given),,inactive
C=CCOC(=O)CC(C)C,,inactive
CC(C)(C)c1cc(CCC(=O)NCCCCCCNC(=O)CCc2cc(C(C)(C)C)c(O)c(C(C)(C)C)c2)cc(C(C)(C)C)c1O,,inactive
NCC(F)(F)C(F)(F)C(F)(F)C(F)(F)C(F)(F)C(F)(F)F,,inactive

Compound,AC50,outcome
O=C1C=CC(=O)N1c1ccc(Cc2ccc(N3C(=O)C=CC3=O)cc2)cc1,,inactive
CCN(CC)c1ccc(C=O)cc1,,inactive
NC(O)(C(F)(F)F)C(F)(F)F,,inactive
Cc1cccc(C)n1,,inactive
CC1CCCCC1,,inactive
OCCC(O)CO (stereo not given),,inactive
OCC(F)(F)C(F)(F)C(F)(F)C(F)(F)C(F)(F)C(F)(F)CO,,inactive
CSc1ccc(O)cc1C,,inactive
OCC(F)(F)C(F)(F)C(F)(F)C(F)(F)C(F)(F)C(F)(F)C(F)(F)C(F)(F)CO,,inactive
O=C1C=CC(=O)N1c1ccccc1,,inactive
CO[Si](CCCOCC1CO1)(OC)OC (stereo not given),,inactive
CC(=O)CCC(C)C,,inactive
N#CCCOCCC#N,,inactive
CCOC(=O)CC(=O)C(F)(F)C(F)(F)F,,inactive
CCCCOC(=O)C(C)O (stereo not given),,inactive
CC(C)Nc1ccc(NC(C)C)c2c1C(=O)c1ccccc1C2=O,,inactive
C=CC(=O)OCCC(F)(F)C(F)(F)C(F)(F)C(F)(F)F,,inactive
F[Si-2](F)(F)(F)(F)F,,inactive
O=S(=O)(OCC(F)(F)F)C(F)(F)C(F)(F)C(F)(F)C(F)(F)F,,inactive
Nc1cc([N+](=O)[O-])cc(Cl)c1O,,inactive
